Assay results published in article PMC5540273 (PLoS ONE, 2017).

Experiments:
Conditions in all cases: concentration: 1 μM, replicates: in singlicate; n = 1
[1] = test system: FGFR1
[2] = test system: FGFR2
[3] = test system: FGFR3
[4] = test system: FGFR4
[5] = test system: FGR
[6] = test system: FLT1
[7] = test system: FLT3-autoinhibited
[8] = test system: FLT3
[9] = test system: FLT4
[10] = test system: FRK
[11] = test system: FYN
[12] = test system: GAK
[13] = test system: T1, GCN2(Kin.Dom.2,S808G)
T1 construct: gene EIF2AK4

[14] = test system: GRK1
[15] = test system: T2, GRK2
T2 construct: gene ADRBK1

[16] = test system: T3, GRK3
T3 construct: gene ADRBK2

[17] = test system: GRK4
[18] = test system: GRK7
[19] = test system: GSK3A
[20] = test system: GSK3B
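Further: KINOMEscan kinase panel screen.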

Row | Structure (SMILES) | %Inh [1] [%] | %Inh [2] [%] | %Inh [3] [%] | %Inh [4] [%] | %Inh [5] [%] | %Inh [6] [%] | %Inh [7] [%] | %Inh [8] [%] | %Inh [9] [%] | %Inh [10] [%] | %Inh [11] [%] | %Inh [12] [%] | %Inh [13] [%] | %Inh [14] [%] | %Inh [15] [%] | %Inh [16] [%] | %Inh [17] [%] | %Inh [18] [%] | %Inh [19] [%] | %Inh [20] [%]
1 | Cl.Cl.NCC(NC(=O)c1cc(-c2ccccc2)c(-c2ccnc3[nH]ccc23)s1)c1ccccc1 (stereo not drawn) [GSK1321561] | 15 | 14 | 19 | 0 | 35 | 10 | 0 | 0 | 2 | 72 | 59 | 86 | 0 | 9 | 0 | 15 | 0 | 25 | 31 | 26
2 | C[C@@H](Oc1cc(-n2cnc3cc(-c4ccnc(NCCS(C)(=O)=O)c4)ccc32)sc1C(N)=O)c1ccccc1Cl [GSK907232] | 66 | 88 | 81 | 22 | 44 | 63 | 29 | 98.1 | 96.6 | 18 | 14 | 64 | 71 | 0 | 0 | 39 | 82 | 0 | 0 | 16
3 | Cl.NC(=O)c1cccc(Nc2nccc(Nc3ccc(Oc4c(Cl)cccc4Cl)c(Cl)c3)n2)c1 [GW659009] | 0 | 0 | 0 | 0 | 31 | 0 | 12 | 33 | 0 | 7 | 66 | 59 | 0 | 0 | 0 | 39 | 4 | 0 | 0 | 0
4 | O=C(O)C(F)(F)F.O=C(O)C(F)(F)F.O=c1[nH]ccc2nc(N[C@@H]3CCCNC3)nc(Nc3ccc(S(=O)(=O)N4CCOCC4)cc3)c12 [GSK2177277] | 81 | 60 | 62 | 0 | 91.2 | 68 | 99.6 | 99.3 | 98.7 | 39 | 61 | 97.4 | 100 | 96.6 | 72 | 88 | 92.2 | 96 | 99.3 | 98.2
5 | Cl.c1ccc(-c2ccc3c(Nc4ccc5[nH]ccc5c4)ccnc3c2)nc1 [GW440138] | 63 | 63 | 58 | 29 | 53 | 98.1 | 0 | 0 | 92.9 | 17 | 46 | 64 | 0 | 0 | 0 | 50 | 0 | 0 | 26 | 0
6 | COc1ccc(Nc2nccc(N3CCC(NC(=O)Nc4cccc(OC)c4)C3)n2)cc1 (stereo not drawn) [GSK1379742] | 5 | 7 | 5 | 0 | 17 | 36 | 20 | 35 | 0 | 8 | 0 | 23 | 6 | 0 | 0 | 22 | 0 | 0 | 13 | 2
7 | COc1ccc(CNC(=O)NC2CCN(c3ccnc(Nc4ccc(F)cc4)n3)CC2)cc1 [GSK1379788] | 0 | 0 | 8 | 0 | 19 | 16 | 0 | 0 | 0 | 0 | 8 | 0 | 0 | 0 | 0 | 57 | 0 | 0 | 2 | 0
8 | Cc1ccc(C(=O)N2CC[C@@H](O)C2)cc1-n1c(C)cc(OCc2ccc(F)cc2F)c(Br)c1=O | 80 | 66 | 21 | 0 | 0 | 46 | 0 | 14 | 0 | 14 | 21 | 0 | 0 | 16 | 0 | 0 | 0 | 0 | 0 | 0
9 | O=C(Nc1cccc(-c2nn3ncccc3c2-c2ccnc(Nc3ccccc3)n2)c1)c1c(F)cccc1F [GSK198271] | 0 | 7 | 3 | 14 | 97.2 | 98.4 | 0 | 72 | 77 | 89 | 85 | 31 | 33 | 0 | 0 | 0 | 1 | 0 | 16 | 14
